# Measured values from the antibiotic and cytotoxicity screens of Wong et al. (2023).
# The whole screen tested about 39,000 compounds, of which about 3,300 (8.5%) were called active. This is one part of a sample in which actives are shown more often than they occur.
# System: HepG2
# Assay: cytotoxicity call (relative viability < 0.9)
# Details: 10 µM
row,Structure (SMILES),cytotoxicity call
1,CCCCc1oc2ccc(NS(C)(=O)=O)cc2c1C(=O)c1ccc(OCCCN(CCCC)CCCC)cc1.Cl,active
2,CCCCN(CCCC)CCCOC(=O)c1ccc(N)cc1.O=S(=O)(O)O,inactive
3,C[C@@H]1CCCCO[C@@H](CN(C)Cc2ccc(Cl)c(Cl)c2)[C@H](C)CN([C@H](C)CO)C(=O)c2cc(NC(=O)CCC(F)(F)F)ccc2O1,inactive
4,COc1ccc(CN(C)C[C@@H]2OCCCC[C@@H](C)Oc3ccc(NC(=O)Nc4ccc5c(c4)OCO5)cc3C(=O)N([C@@H](C)CO)C[C@H]2C)cc1,active
5,C(=N\c1ccccc1)/c1ccccc1,inactive
6,O=C(C[C@H]1C[C@@H]2c3cc(NS(=O)(=O)c4ccc(F)cc4)ccc3O[C@@H]2[C@@H](CO)O1)NCc1cccnc1,inactive
7,C[C@H](CO)N1C[C@H](C)[C@@H](CN(C)Cc2ccc(Oc3ccccc3)cc2)Oc2c(NC(=O)Nc3cccc4ccccc34)cccc2C1=O,active
8,C[C@@H]1CN([C@@H](C)CO)C(=O)Cc2cc(NC(=O)Cn3cnnn3)ccc2O[C@@H]1CN(C)C(=O)Nc1ccc(F)cc1,inactive
9,COc1ccccc1CN(C)C[C@H]1OCc2ccccc2-c2c(n(C)c3ccccc23)C(=O)N([C@H](C)CO)C[C@@H]1C,active
10,NNC(=O)c1nnn(-c2nonc2N)c1CN1CCCCC1,inactive
11,C[C@@H]1CCCCO[C@H](CN(C)Cc2ccc(C(F)(F)F)cc2)[C@@H](C)CN([C@H](C)CO)C(=O)c2cc(NC(=O)Nc3ccccc3)ccc2O1,inactive
12,C[C@H]1CN([C@@H](C)CO)C(=O)c2cccc(NC(=O)Nc3cccc4ccccc34)c2O[C@H]1CN(C)S(=O)(=O)c1ccc(F)cc1,inactive
13,CCn1c(C)cn2c3c(=O)n(CCN4CCOCC4)c(=O)n(C)c3nc12,inactive
14,COc1ccc(S(=O)(=O)N(C)C[C@H]2Oc3ccc(N(C)C)cc3C(=O)N([C@@H](C)CO)C[C@H]2C)cc1,inactive
15,Cc1cnc(CNC(=O)c2c(=O)c3ccc(N4CCCN(C)CC4)nc3n3c2sc2ccccc23)cn1,inactive
16,C[C@@H]1CN([C@H](C)CO)S(=O)(=O)c2ccc(C#Cc3ccncc3)cc2O[C@H]1CN(C)S(=O)(=O)c1ccc(F)cc1,active
17,COc1ccc(CN(C)C[C@H]2Oc3c(NC(=O)Nc4cccc5ccccc45)cccc3C(=O)N([C@H](C)CO)C[C@H]2C)cc1,inactive
18,C[C@@H]1CN([C@H](C)CO)C(=O)c2cc(NC(=O)CCC(F)(F)F)ccc2O[C@@H](C)CCCCO[C@@H]1CN(C)C(=O)CCC(F)(F)F,inactive
19,COc1ccc(S(=O)(=O)N(C)C[C@H]2OCCCC[C@H](C)Oc3ccc(NC(=O)Nc4cccc5ccccc45)cc3C(=O)N([C@@H](C)CO)C[C@H]2C)cc1,inactive
20,COc1ccc(C(=O)Nc2cccc(CN3C(=O)[C@@]4(O[C@@H](CC(=O)N(CCO)Cc5ccccc5)[C@H]([Si](C)(C)c5ccc(OC)cc5)[C@H]4C)c4ccccc43)c2)cc1,active
21,COc1ccc(C#Cc2ccc3c(c2)O[C@H](CN(C)C(C)=O)[C@H](C)CN([C@H](C)CO)S3(=O)=O)cc1,inactive

row,Structure (SMILES),cytotoxicity call
1,Cc1ccc(S(=O)(=O)N2C[C@H](O)COC[C@@H]3O[C@@H](CC(=O)N[C@@H]4CCN(Cc5ccccc5)C4)CC[C@H]32)cc1,inactive
2,COc1ccc(S(=O)(=O)N(C)C[C@H]2Oc3c(NC(=O)C4CCOCC4)cccc3C(=O)N([C@@H](C)CO)C[C@@H]2C)cc1,inactive
3,OCCn1cncn1,inactive
4,O=c1oc2ccccc2c(O)c1Cc1c(O)c2ccccc2oc1=O,inactive
5,Cc1noc(C)c1S(=O)(=O)Nc1ccc2c(c1)C(=O)N([C@@H](C)CO)C[C@@H](C)[C@H](CN(C)C(=O)Nc1cccc3ccccc13)OCCCC[C@H](C)O2,inactive
6,C[C@H]1CN([C@@H](C)CO)S(=O)(=O)c2ccc(Br)cc2O[C@@H]1CN(C)C(=O)Cc1ccccc1,inactive
7,Cl.Nc1ccn(C2OC(CO)C(O)C2(F)F)c(=O)n1 (stereo not drawn),active
8,COc1ccc(CN(C)C[C@H]2OCCCC[C@@H](C)Oc3ccc(NC(=O)Nc4ccc(C(F)(F)F)cc4)cc3C(=O)N([C@@H](C)CO)C[C@H]2C)cc1,active
9,CC(C)CC#Cc1cnc2c(c1)C(=O)N([C@H](C)CO)C[C@@H](C)[C@@H](CN(C)S(=O)(=O)c1ccccc1)O2,inactive
10,C[C@@H]1CCCCO[C@H](CN(C)Cc2ccc3c(c2)OCO3)[C@@H](C)CN([C@H](C)CO)C(=O)c2cc(NS(=O)(=O)c3ccc(Cl)cc3)ccc2O1,inactive
11,COCCCNC(=O)[C@@]1(Cc2ccccc2I)c2ccccc2C(=O)N(C2CCCCC2)[C@H]1c1ccc(CO)cc1,active
12,Cc1ccc(S(=O)(=O)NCC[C@H]2CC[C@H](NS(=O)(=O)c3ccccc3Cl)[C@H](CO)O2)cc1,inactive
13,CN(C)CC(=O)N1CC(=O)N2[C@H](CO)[C@H](c3ccc(C#Cc4cccnc4)cc3)[C@@H]2C1,inactive
14,COc1ccc(CN(C)C[C@@H]2Oc3ccc(NC(=O)CCN4CCOCC4)cc3C(=O)N([C@@H](C)CO)C[C@H]2C)cc1,inactive
15,CCS(=O)(=O)NCC[C@@H]1CC[C@H](NC(=O)Cc2ccccn2)[C@@H](CO)O1,inactive
16,Cc1ccc(S(=O)(=O)Nc2ccc3c(c2)C(=O)N([C@H](C)CO)C[C@H](C)[C@@H](CN(C)C(=O)Nc2ccc(F)cc2)OCCCC[C@H](C)O3)cc1,active
17,COc1ccc(NC(=O)Nc2ccc3c(c2)C(=O)N([C@H](C)CO)C[C@H](C)[C@H](CN(C)Cc2ccc(C(F)(F)F)cc2)OCCCC[C@H](C)O3)cc1,inactive
18,C[C@@H]1CCCCO[C@H](CN(C)Cc2ccccc2)[C@@H](C)CN([C@H](C)CO)C(=O)c2cc(NC(=O)Cc3ccccc3)ccc2O1,inactive
19,C[C@H](CO)N1C[C@H](C)[C@H](CN(C)CC2CCCCC2)Oc2ccc(NC(=O)Nc3ccc(F)cc3)cc2CC1=O,active
20,C[C@H]1CN([C@@H](C)CO)C(=O)c2cc(NC(=O)C3CC3)ccc2O[C@H]1CN(C)C(=O)NC1CCCCC1,inactive
21,COc1ccc(NC(=O)N(C)C[C@H]2Oc3c(NS(=O)(=O)c4cn(C)cn4)cccc3C(=O)N([C@@H](C)CO)C[C@H]2C)cc1,inactive

row,Structure (SMILES),cytotoxicity call
1,C[C@@H]1CN([C@@H](C)CO)C(=O)c2cc(C#Cc3cccc(F)c3)cnc2O[C@H]1CN(C)Cc1ccccn1,inactive
2,CC(=O)OC(C)C[N+](C)(C)C.[Cl-] (stereo not drawn),active
3,O=C(CN1CCOCC1)N[C@H]1CC[C@@H](CCNC(=O)Nc2cc(F)ccc2F)O[C@H]1CO,inactive
4,O=S(=O)(NCCCCN(C/C=C/c1ccccc1)C/C=C/c1ccccc1)c1cccc2cnccc12,inactive
5,Cc1noc(C)c1S(=O)(=O)Nc1ccc2c(c1)C(=O)N([C@@H](C)CO)C[C@@H](C)[C@H](CN(C)C(=O)Nc1ccccc1)OCCCC[C@@H](C)O2,inactive
6,Cc1ccc(S(=O)(=O)Nc2ccc3c(c2)CC(=O)N([C@@H](C)CO)C[C@@H](C)[C@H](CN(C)S(C)(=O)=O)O3)cc1,inactive
7,COc1ccc(S(=O)(=O)Nc2ccc3c(c2)CC(=O)N([C@@H](C)CO)C[C@H](C)[C@@H](CN(C)Cc2ccc(-c4ccccc4)cc2)O3)cc1,inactive
8,C[C@H]1CN([C@@H](C)CO)C(=O)c2cc(C3=CCCC3)cnc2O[C@H]1CN(C)C(=O)Nc1ccc(C(F)(F)F)cc1,active
9,O=C1[N-]C(=O)C(c2ccccc2)(c2ccccc2)N1.[Na+],inactive
10,O=C(CN1CCOCC1)N[C@@H]1CC[C@H](CCn2cc(C3CC3)nn2)O[C@@H]1CO,inactive
11,CO[C@H]1CN(C)C(=O)c2cc(NC(=O)NC3CCCCC3)ccc2OC[C@@H](C)N(CCc2ccccc2)C[C@H]1C,inactive
12,COc1ccc(CN(C)C[C@H]2OCCCC[C@@H](C)Oc3ccc(NC(=O)Nc4ccc(OC)cc4)cc3C(=O)N([C@@H](C)CO)C[C@@H]2C)cc1,inactive
13,C[C@@H]1CN([C@@H](C)CO)C(=O)c2cc(NS(=O)(=O)c3cn(C)cn3)ccc2O[C@@H](C)CCCCO[C@H]1CN(C)C(=O)Nc1cccc2ccccc12,inactive
14,O=C(O)Cn1nnc(-c2ccccc2)n1,inactive
15,C[C@H]1COC(=O)[C@@H](Cc2ccc(F)cc2)CC=CC[C@@H](CC(=O)N[C@H](CO)Cc2ccccc2)C(=O)N1,inactive
16,C[C@@H]1CN([C@@H](C)CO)S(=O)(=O)c2ccc(-c3ccncc3)cc2O[C@@H]1CN(C)Cc1ccc(Oc2ccccc2)cc1,inactive
17,O=C(CCCCCNC(=O)OC[C@]12N=C3SCc4ccccc4CN3[C@H](c3ccccc3O1)[C@H]2COC(=O)c1ccccc1)NO,inactive
18,C/C=C/c1cccc(-c2nc(C(=O)NCc3ccc(OC)cc3)cc3c2[C@@H](CCO)N([S@](=O)C(C)(C)C)C3)c1,inactive
19,C[C@@H]1CCCCO[C@@H](CN(C)C(=O)c2ccccc2)[C@H](C)CN([C@H](C)CO)C(=O)c2cc(NC(=O)Nc3ccccc3)ccc2O1,inactive
20,NC(=O)N1Cc2nccn2C[C@H](Cn2cncn2)C1,inactive
21,Cc1noc(C)c1S(=O)(=O)Nc1ccc2c(c1)C(=O)N([C@@H](C)CO)C[C@H](C)[C@H](CN(C)C(=O)Nc1ccc(C(F)(F)F)cc1)OCCCC[C@H](C)O2,inactive
